From PubChem BioAssay
Hits are enriched below; roughly 7.8% of the tested compounds scored in any of these assays.
Cav32 inh = inhibitors of human Cav3.2 T-type calcium channel; O95180; Cav3.2-expressing cells, Fluo-4 calcium fluorescence FDSS; hits give low values; B-score at 10 µM; 4% of 100,000 active; AID 449739;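 active = single-dose well whose peak fluorescence ratio is a statistical outlier from its plate by either plate-standardised score or position-corrected B-score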
sEH activator = activators of human soluble epoxide hydrolase. P34913. purified human sEH enzymatic activity, activator screen. activation, % at 2 µM. 0.04% of 91,000 active. AID 717; in the data active = activation above about 37%
PostGolgi ctrl = growth of the yeast control strain, post-Golgi counter-screen; inhibition, % at 10 µM; 5% of 98,000 active; efflux-deficient yeast background strain, growth absorbance A615, 16 h; AID 738
PostGolgi yeast = growth inhibition of a yeast mutant, post-Golgi transport screen; post-Golgi transport phenotypic cell assay; 0.9% of 98,000 active; inhibition, % at 10 µM;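 note: yeast cells grown in 1536-well plates; yeast grown about 18 h at 30C before absorbance read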
sEH inh = inhibitors of human soluble epoxide hydrolase. P34913. recombinant human sEH enzymatic activity assay. inhibition, % at 2 µM. 0.34% of 91,000 active; in the data active = inhibition above about 80%
The depositor's hits bear a star; nt = no result given. Cut-off read from the data, not from the text of the source, unless noted: active = inhibition above about 30%; inactive = the rest.

SMILES	Cav32 inh	sEH activator	PostGolgi ctrl	PostGolgi yeast	sEH inh
COC(=O)Nc1sc2c(c1C(=O)NC1CC1)CCCCCC2	-0.091	-7	8	8	7
O=C(Nc1cccc(F)c1)c1ccc(S(=O)(=O)NCC2CCCO2)cc1 (centres undefined)	-5.3*	nt	-2	17	nt
CCn1c(CN2CCN(c3ccc(Cl)cc3)CC2)nc2ccccc21	-6.7*	-5	nt	nt	5
Cc1ccc(O)c(N=CC2=C(O)c3ccccc3C2=O)c1	-0.021	8	32*	1	-7
COc1ccc(C(=O)CSc2nnc(-c3cccnc3)n2Cc2ccco2)cc1	0.035	13	5	2	-13
O=C(CNC(=O)c1cccs1)NCC(=O)OCc1ccc(Cl)cc1	0.82	-8	32*	-1	12
Cn1c(=O)c2c(nc(NCc3ccco3)n2CC(O)COc2ccccc2)n(C)c1=O (centres undefined)	nt	nt	40*	-1	nt
Cc1ccc(NC(=O)C2CCN(S(=O)(=O)c3cccc4cccnc34)CC2)nc1	0.37	11	32*	3	-9
O=C(Nc1ccc(Cl)cc1)N1CCC(c2nc(-c3ccccc3Cl)no2)CC1	-0.88	-88	40*	11	88*
CCN(C(=O)CSc1nc2cc(C(=O)OC)ccc2c(=O)n1Cc1ccco1)c1cccc(C)c1	-4.3*	-2	8	-1	2
COc1cccc(NC(=O)N2CCOCC2)c1	0.91	7	24	2	-7
Nc1nonc1C(=O)NCCNCc1ccccc1OCc1ccccc1F	-6.1*	1	31*	-4	-2
N#CC1=C(SCC(=O)c2ccc(Br)cc2)NC2=C(C(=O)CCC2)C1c1ccco1 (centres undefined)	nt	nt	15	14	nt
CN1CCN(C2=C(Cl)C(=O)N(c3ccc(Cl)cc3)C2=O)CC1	-0.32	nt	31*	1	nt
COc1ccc(-c2cnc(OC(C)(C)C)nc2OC(C)(C)C)cc1OC	-0.61	-8	3	-9	10
Clc1ccc2c(c1)-c1nnc(Br)n1-c1ccccc1S2	-3.9*	-2	nt	nt	3
CNC(=O)[C@@H]1C[C@H]1[C@@H](NC(=O)CNC(=O)OCc1ccccc1)c1ccccc1	1.6	nt	nt	nt	nt
Cc1cccc(-n2ncc3c(NCc4cccs4)ncnc32)c1	0.27	1	42*	6	-6
Cc1cc(NC(=O)CSc2ccc3ccccc3c2)no1	-2.2	-7	1	1	10
CC(C)N(C)C1CCN(C(=O)Nc2ccc(Cl)c(Cl)c2)CC1	0.99	nt	3	-4	nt
O=C(c1ccc(S(=O)(=O)N2CCCC2)cc1)N1CCN(Cc2ccc3c(c2)OCO3)CC1	3.9*	8	9	4	-8
COc1ccc(-n2c(Cc3cccs3)nnc2SCC(=O)Nc2ccc3c(c2)OCCO3)cc1	-6.8*	1	6	-7	-4
O/N=C/c1cc(Cl)ccc1OCc1ccccc1Cl	0.21	4	30	7	-1
Nn1c(SCC(=O)N2CCN(S(=O)(=O)c3ccc(Cl)cc3)CC2)nnc1-c1cccs1	0.35	8	3	16	-8
COC(=O)CCCC(=O)N1CCOCCN(C(=O)CCCC(=O)OC)CCOCC1	0.0092	4	-3	5	-3
SMILES	Cav32 inh	sEH activator	PostGolgi ctrl	PostGolgi yeast	sEH inh
O=C(NCCSc1c[nH]c2ccccc12)c1ccc2c(c1)OCO2	-3.6	nt	nt	nt	nt
COc1ccc(S(=O)NC2CCCCC2)c(OC)c1C (centres undefined)	0.4	-12	-2	8	12
O=C([C@H](Cc1ccc(O)cc1)n1cc(CCO)nn1)N1CCNCC1	1.3	nt	nt	nt	nt
CCn1c(SCC(=O)NCCc2ccc(F)cc2)nnc1-c1cccs1	0.68	nt	5	6	nt
Cc1ccc(C)c(N2CCN(CC3CC=CCC3)CC2)c1 (centres undefined)	-2.5	-1	1	12	-2
CN1C(=O)C2(N=c3ccccc3=N2)c2ccccc21	1	-10	27	5	11
O=C(Nc1nc(-c2cccs2)cs1)c1cccc(S(=O)(=O)N2CCCCCC2)c1	-2.9	nt	8	-5	nt
COC(=O)Cn1c(=O)c2c(nc3n2CC(C)CN3c2ccc(C)c(C)c2)n(C)c1=O (centres undefined)	1.1	nt	nt	nt	nt
Nc1[nH]c(=O)ncc1F	0.86	nt	nt	nt	nt
OCCSc1nc(-c2cccnc2)nc2ccccc12	0.17	7	38*	2	-3
